Values joined by “and” are separate entries in the source; they are usually repeats but may differ in a detail not shown here. Equal entries are not always repeated. The whole screen tested about 16,000 compounds, of which about 4,000 (25%) were called active. Inconclusive results (about 26%) are left out. The call rests on the fitted dose curve; in most records, active means well fitted curve in the direction sought with a large enough effect; inconclusive means small, poorly fitted or top-dose-only effect, or effect the other way; inactive means no such curve, though single readings can be large or run the other way. Not all results are given here.
Target: Cytochrome P450 2C9 (Homo sapiens) (UniProt P11712)
Sequence (P11712 whole entry, looked up): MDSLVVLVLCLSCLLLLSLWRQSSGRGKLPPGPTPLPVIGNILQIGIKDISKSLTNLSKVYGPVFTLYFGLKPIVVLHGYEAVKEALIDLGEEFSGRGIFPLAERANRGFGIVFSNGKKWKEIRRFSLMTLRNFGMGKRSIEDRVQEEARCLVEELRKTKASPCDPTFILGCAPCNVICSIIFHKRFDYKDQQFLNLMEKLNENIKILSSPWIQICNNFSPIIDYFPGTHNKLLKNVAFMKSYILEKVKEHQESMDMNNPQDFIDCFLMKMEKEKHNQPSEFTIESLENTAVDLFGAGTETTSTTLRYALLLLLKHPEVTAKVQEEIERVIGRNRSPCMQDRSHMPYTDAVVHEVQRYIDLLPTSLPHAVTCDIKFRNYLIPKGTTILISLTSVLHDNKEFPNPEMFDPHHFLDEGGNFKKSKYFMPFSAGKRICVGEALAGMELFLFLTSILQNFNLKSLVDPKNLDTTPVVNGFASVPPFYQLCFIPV
Experiment: Cytochrome panel assay with activity outcomes
Details: recombinant CYP, pro-luciferin dealkylation, luminescence, p450-cyp2c9; series mostly up to 57.1 µM
On the % scale 0 is the no-effect control and ±100 the full control effect.

AC50, inactive:
CCNc1ncc2nc(-c3ccccc3)c(=O)n(Cc3cccc(OC)c3)c2n1
O=c1c(Cl)c(N2CCN(S(=O)(=O)c3ccc(F)cc3)CC2)cnn1-c1cccc(Cl)c1
CCCCN(C)CCCNC(=O)c1ccc(N2CCCC2=O)cc1
CC(C)NNC(=O)c1ccncc1
COCCn1c(=O)c(-c2cn(C)c3ccccc23)nc2cnc(Oc3cccc(Cl)c3)nc21
O=C1OCCC1Sc1nnnn1-c1ccccc1 (stereo not given)
CCOc1ccccc1CNCCN1CCOCC1
CC(=O)NCCc1ccc(O)c(O)c1
COC(=O)N1CCC2(CCN(C(=O)Nc3cccc(F)c3)CC2)CC1
Cc1nn(Cc2ccc(Cl)cc2)c(C)c1NC(=O)Cn1nc([N+](=O)[O-])c(Cl)c1C
CS(=O)(=O)N1CCC2(CCN(C(c3ccccc3)c3ccccc3)CC2)CC1
COc1cc2nc(N3CCN(C(=O)OCc4ccccc4)[C@H](C(=O)NC(C)(C)C)C3)nc(N)c2cc1OC
Cn1c(CCC(=O)Nc2ccc(N3CCOCC3)cc2)nc(=O)c2ccccc21
CCCC(=O)NNC(=O)Nc1ccccc1
CCOC(=O)N1CCN(C(=O)c2cnc3n(c2=O)CCS3)CC1
Cn1c(CCNC(=O)c2ccccc2Cl)n[nH]c1=S
CCCCN(C)CCCNC(=O)CCn1nc(-c2ccccc2)ccc1=O
NC1CCN(c2cccc(Cl)n2)CC1
COc1cc(/C=N\NC(=O)C2C(=O)NCC2c2ccccc2)cc(OC)c1O (stereo not given)
CC(C)COC[C@H](CN(Cc1ccccc1)c1ccccc1)N1CCCC1
C(/C=C/c1ccco1)=N/N1CCN(c2ccccc2)CC1
Cn1ncc(Cl)c1C(=O)Nc1cccnc1
CC(C)NC(=O)N1CCCC2(CCN(C(=O)c3ccco3)CC2)C1
COc1ccc(C(=O)N2CCC3(CC2)CCN(c2ccncc2)CC3)cc1
CCCc1cc(=O)[nH]c(=S)[nH]1
COc1ccc(-n2c(CNC(=O)c3cc(OC)c(OC)c(OC)c3)n[nH]c2=S)cc1
N[C@@H](CO)C(=O)O
CCN1CCC[C@H]1CNC(=O)c1c(OC)ccc(Br)c1OC
CS(=O)(=O)N1CCCC(C(=O)N2CCc3ccccc3C2)C1 (stereo not given)
COc1ccc(-n2c(=O)cnc3cnc(Oc4cccc(Cl)c4)nc32)cc1
Cc1ccc(NC(=S)NC2CCCC2)cc1
CCCC[S@@](=N)(=O)CC[C@@H](N)C(=O)O
Cc1noc(C)c1C(=O)N1CCC2(CCCN(Cc3nccs3)C2)CC1
CNCCNS(=O)(=O)c1cccc2cnccc12
O=C(N/N=C/c1cccnc1)c1ccc([N+](=O)[O-])cc1
OC(COCC1COc2ccccc2O1)CN1CCc2ccccc2C1 (stereo not given)
OC(CCCN1CCCCC1)(c1ccccc1)c1ccccc1
CC[C@H](C)C(=O)O[C@H]1CCC=C2C=C[C@H](C)[C@H](CC[C@@H]3C[C@H](O)CC(=O)O3)[C@H]21

AC50, active:
O=C(Nc1ccccc1)N(Cc1ccccc1)CC(O)C(F)(F)F (stereo not given) 12.6 µM
Nc1ncnc2c1c(-c1ccc(Oc3ccccc3)cc1)cn2C1CCCC1 31.6 µM
CCCC(=O)NCCc1c2n(c3ccc(OC)cc13)Cc1ccccc1-2 1.26 µM
Cc1noc(C)c1COc1cccc(C(=O)OCC(=O)N2CC(=O)Nc3ccccc32)c1 3.55 µM
O=C(CSc1ccc(Cl)cc1)Nc1cccc(-c2nc3ncccc3o2)c1 3.16 µM
CCOc1ccc(OCC)c(-c2c(=O)n(OCc3ccc(C(C)(C)C)cc3)c3ccccc3[n+]2[O-])c1 6.31 µM
COC(=O)N[C@H](c1ccccc1)[C@@]1(C)C[C@@H]1[C@@H](C)C(=O)Nc1ccc2ccccc2c1 3.98 µM
C=C(C)c1cccc(C(C)(C)NC(=O)Nc2cc(C)ccc2OC)c1 10 µM
Cc1noc(C)c1C(=O)N1CCC2(CC1)CCN(c1ccncc1)CC2 10 µM
Cc1cc(-c2ccc(/C=N/n3cnnc3)o2)c([N+](=O)[O-])cc1C 2.51 µM
COc1ccc(-c2noc(N(C)CC(=O)Nc3cccc(C(F)(F)F)c3)n2)cc1 5.01 µM
Cc1ccc(S(=O)(=O)N2CCN(C(=O)c3ccccc3)C2C(C)C)cc1 (stereo not given) 25.1 µM
COCCn1c(=O)c(CCc2ccccc2)nc2cnc(Oc3cccc(Cl)c3)nc21 1 µM
COCCCNC(=O)CN(c1ccc(OC)cc1)S(=O)(=O)c1ccc(NC(C)=O)cc1 11.2 µM
Cc1cccc(-c2nsc(SCC(=O)Nc3nccs3)n2)c1 1.58 µM
CCCn1nc2cc(C(=O)NCCCCc3ccccc3)ccc2c1OCC 12.6 µM
CCCCCCCCCCCCC/C=C\[C@@H](O)[C@H](CO)NC(C)=O 3.16 µM
Cc1ccc(Cn2nnc3c(=O)[nH]c(C4CCN(C(=O)Cc5cccs5)CC4)nc32)cc1 0.708 µM
Cc1ccc(-c2nnn(CC(=O)N(c3ccccc3)C(C(=O)NCC3CCCO3)c3ccc(Cl)cc3)n2)cc1 (stereo not given) 0.708 µM
c1ccc(-c2nnc(SCc3nc4ccccc4[nH]3)n2Cc2ccco2)cc1 6.31 µM
N#Cc1nc(-c2ccc(OCc3ccccc3)cc2)oc1NCCN1CCOCC1 7.94 µM
CCOc1ccc(N2C(=O)CN=C2Nc2ccccc2F)cc1 12.6 µM
NC(=S)Nc1ccc(Oc2ccc(NC(N)=S)cc2)cc1 7.08 µM
COc1cccc(-c2[nH]nc3c2C(c2ccsc2)C(C#N)=C(N)O3)c1 (stereo not given) 2.51 µM
COc1cccc(CNc2ccc(F)c(Cl)c2)c1O 2.82 µM
O=C(c1ccncc1)N1CCC2(CC1)CCN(c1ccccc1)CC2 10 µM
Cc1ccc(Nc2ccc(-n3ccnc3)nn2)cc1C 0.0794 µM
O=S(=O)(/N=C(\Sc1ccccc1)c1ccccc1)c1ccc(Cl)cc1 3.98 µM
CCOc1ccc(CC(=O)C2C(=O)CCCC2=O)cc1OCC 7.08 µM
CC(C)=CC(=O)Nc1nnc(C(C)C)s1 10 µM
CSc1nc2n(n1)C(c1cc(Br)ccc1F)C(C(=O)N(C)C)=C(C)N2 (stereo not given) 22.4 µM

activity, negative = inhibition, inactive:
FC(F)(F)c1ccccc1-c1cc(NCc2cccs2)ncn1 -6.83% [at 2.29 µM]
CN1CCN(CN2C(=O)C3C4C=CC(C3C2=O)C2C3C(=O)N(CN5CCN(C)CC5)C(=O)C3C42)CC1 (stereo not given) -2.91% [at 11.4 µM]
Cc1noc(C)c1-c1nc(NCc2cccs2)c2ccccc2n1 -11.4% [at 2.29 µM]
CCc1cc2c(nc1CC)CCN(CC/C(C)=N/O[C@@H](C)c1cn([C@@H]3COC[C@@H]3O)nn1)C2 18.9% [at 11.4 µM]
COc1cc(C)cc(OC)c1/C=C\C(=O)O -15.8% [at 11.4 µM]
CN(C)C(=N)N=C(N)N -10% [at 25.6 µM]
Clc1ccc(Cl)c(SCCCN2CCNCC2)c1 -3.39% [at 11.4 µM]
CON(C)C(=O)c1nnc2c3ccccc3n(S(=O)(=O)c3ccc(C)cc3)c2n1 12.1% [at 11.4 µM] and -11.7% [at 11.4 µM]
CC(C)CO/N=C1/[C@H]2O[C@@H]2[C@@H](O)[C@H]2[C@H]1CCn1c(=O)n(C)c(=O)n12 -1.24% [at 11.4 µM]
COc1ccccc1-c1nccc(NCc2cnc(C)cn2)n1 19.3% [at 2.29 µM]
CCOC(=O)N/N=C1/C[C@@H](O)[C@@H](O)[C@@H]2[C@@H]3C(=O)N(C4CCCCC4)C(=O)[C@H]3CC[C@@H]12 -16.3% [at 11.4 µM]
Cc1cnc(CNc2ncnc3ccc(-c4ccc5c(c4)OCO5)cc23)cn1 -11.4% [at 2.29 µM]
CC1(C)[C@@H]2CC[C@]1(CC(=O)O)[C@H](Cl)C2 4.29% [at 11.4 µM]
COc1ccccc1-c1ccc2ncnc(NCc3cnc(C)cn3)c2c1 -18.5% [at 2.29 µM]
CC(C)[C@H](Sc1nc(N)nc2nc[nH]c12)C(=O)O 12.2% [at 11.4 µM]
Cc1cnc(CNc2ccnc(-c3ccoc3)n2)cn1 12.6% [at 2.29 µM]
O=C1C[C@H]2C(=O)[C@@H]1[C@@H](C(=O)O)[C@H]2C(=O)O 19.5% [at 11.4 µM]
Oc1ccccc1CNCc1ccccc1O -4.69% [at 11.4 µM]
O=C1CCCC=C1[C@H](O)c1ccc([N+](=O)[O-])cc1 -18.1% [at 11.4 µM]
CN1CCN(c2ncncc2-c2cccnc2)CC1 -10.3% [at 2.29 µM]
C[C@@H]1OC2C3=C(C(=O)[C@H]4O[C@@H]4[C@H]3O)[C@@H]1[C@H]1[C@H](C)OC=C3[C@H](O)[C@H]4O[C@H]4/C(=N\OCc4ccccc4)[C@@]321 13.2% [at 11.4 µM]
